Source: PubChem (National Center for Advancing Translational Sciences (NCATS))
DT40 TDP1 CPT = DT40-hTDP1 cell growth loss with CPT; AID 686979; actives 12% (n = 420,000); chicken DT40 Tdp1-/-;hTDP1 cells + 20 nM CPT, ATP luminescence, 48 h; Potency, µM (doses to about 46.2 µM), without a hit: at the top dose activity change, negative = growth inhibition, actives largely listed as inhibitors; also: potency is read from the fitted curve at half-maximal effect; nearly all actives have a fitted effect of over 55% in size
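Chicken DT40 Tdp1-/- cells complemented with human TDP1, 400 cells/well, exposed to compounds plus 20 nM camptothecin for at least 48 h at 37 C; viability read as ATP content by CellTiter-Glo luminescence.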
DT40 TDP1 no CPT = qHTS for Inhibitors of human tyrosyl-DNA phosphodiesterase 1 (TDP1): qHTS in cells in absence of CPT; AID 686978, 2013; actives 15% (n = 420,000); Potency, µM (highest dose often 46.2 µM), for inactives: top-dose activity change, negative = growth inhibition, actives largely listed as inhibitors; DT40 Tdp1-/- hTDP1 cells, no CPT, ATP luminescence, 48 h; also: potency is read from the fitted curve at half-maximal effect; nearly all actives have a fitted effect of over 55% in size
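Growth kinetics read by CellTiter-Glo luminescence after ≥48 hr at 37 °C. Cells: DT40 Tdp1-/- stably carrying human TDP1, 400 per well, compound exposure in the absence of CPT (DMSO vehicle).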
HT1080NT lethal = kills 2HG-producing HT-1080-NT fibrosarcoma cells | actives 1.6% (n = 360,000) | HT-1080-NT fibrosarcoma viability, CellTiter-Glo ATP luminescence, 48 h | Potency, µM (doses to about 46.1 µM), for inactives: at the highest dose activity, negative = less viability, most hits filed as cytotoxic;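 also: NT is the 2HG producing partner of a matched IDH1 knockdown line; potency is read from the fitted curve at half-maximal effect; 0% = DMSO-treated cells and -100% = media-only wells without cells; nearly all actives have a fitted effect of over 55% in size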
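A 48-hour cytotoxicity screen used HT-1080-NT cells plated 2 hours before compound delivery. ATP-based CellTiter-Glo luminescence measured viability, normalized to DMSO and no-cell controls.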
HT1080 IDH1KD tx = HT-1080 IDH1 knockdown cell toxicity (counter line); HT-1080 IDH1 knockdown viability, ATP luminescence, 48 h; Potency, µM (highest dose often 46.1 µM), inactives show top-dose activity, negative = toxicity, most hits filed as cytotoxic; actives 2% (n = 360,000);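 also: potency is read from the fitted curve at half-maximal effect; 0% = DMSO wells and -100% = cell-free medium wells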
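CellTiter-Glo luminescence after 48 h compound exposure at 37 degrees C of IDH1-knockdown HT-1080 cells in 5% FBS RPMI. %Activity scaled between DMSO wells and cell-free media wells, with curves fitted and assigned curve classes.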
IL1B secr inh = inflammasome signaling inhibition, IL-1 beta readout | THP-1 LPS/ATP IL-1B secretion, AlphaLISA, 16 h; stronger effect = lower value | activity change, % at 57.5 µM | actives 4.7% (n = 360,000) | AID 743279; in the data active = activity change below about -50%; inconclusive = mostly about -30% to -49%
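THP-1 cells pretreated 1 hr with compounds (up to 57.5 uM final), then stimulated with LPS (250 ng/mL final) plus ATP (1.25 mM final); secreted IL-1B measured by AlphaLISA after 16 hr, decreased signal indicating inhibition.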
Numbers without * were called inactive; u = inconclusive; x = no result given; [ ] = remark or other dose. A selection: hits, their analogues and other compounds. The true share with any hit is near 19%. Unless noted, calls follow the shape of the dose curve; as a rule, active = well fitted curve in the direction sought with a large enough effect; inconclusive = small, poorly fitted or top-dose-only effect, or another doubt; inactive = no such curve, though single readings can be large; an effect the other way counts as inactive or inconclusive. Unless noted, % is scaled to controls: 0 for no effect and ±100 for the full control effect.

SMILES	DT40 TDP1 CPT	DT40 TDP1 no CPT	HT1080NT lethal	HT1080 IDH1KD tx	IL1B secr inh
Cc1ccc(N/C(N)=N/c2nc(C)cc(N3CCCCC3)n2)c(C)c1	2.3µM*	2.6µM*	15µM*	u	-103*
COc1ccc([C@H]2C[C@H](O)[C@@H](n3cc(COC(=O)c4ccccc4)nn3)CN2C(=O)C2CCCCC2)cc1	6%	u	-4%	-6%	-16
CCOC(=O)c1cc2c(=O)n3ccccc3nc2n(CC2CCCO2)c1=NC(=O)c1ccccc1C (configuration not stated)	8%	0%	x	x	x
Cc1cc(NC(=O)c2ccco2)cc(-c2nc3cc(Cl)ccc3o2)c1O	18µM*	12µM*	x	x	x
Cc1ccc(C)c(NC(=O)CSc2ccc(-c3ccco3)nn2)c1	17%	u	-3%	-14%	-1
C=CCNS(=O)(=O)c1nc(C)c(Cl)c(C)c1C#N	-1%	-1%	7%	6%	-18
O=C(c1ccco1)N1CCN(c2ncnc3c2oc2ccccc23)CC1	21µM*	13µM*	-1%	0%	-5
COc1cccc(-c2cc(C(F)(F)F)n3ncc(C(=O)O)c3n2)c1	4%	-6%	17%	20%	7
CN(C)c1ccc(CN2CCC(C(=O)NC(c3ccc(F)cc3)c3ccc4ccccc4n3)CC2)cc1 (configuration not stated)	u	23µM*	15µM*	u	-54*
O=C1CC2(CCN(C(=O)C3CC(=O)N(c4ccc(F)cc4)C3)CC2)Oc2ccccc21 (configuration not stated)	u	u	5%	0%	-4
CNC(=O)c1c(NC(=O)c2ccco2)sc2c1CCC2	u	u	-5%	-12%	-25
CCOC(=O)[C@H]1[C@H]2COc3ccc(Cl)cc3[C@@H]2N2C(=O)CN(Cc3ccc(F)cc3)C(=O)[C@@]12C	u	u	13%	-2%	-3
Cc1ccccc1-c1nc2c(s1)CCc1onc(-c3ccc(Cl)cc3)c1-2	18%	-9%	14%	6%	6
Cc1ccc(Cn2nnc3c(=O)[nH]c(C4CCCN(C(=O)Nc5ccc(F)cc5F)C4)nc32)cc1 (configuration not stated)	u	-24%	u	u	-10
COc1ccc(CCNC(=O)c2cc3c(=O)n4cccc(C)c4nc3n2C)cc1	2%	u	x	x	x
Cc1csc(NC(=O)c2cc(-c3ccccc3)nc3ccccc23)n1	u	15µM*	-23%	-24%	x
CCOC(=O)c1ccc(NC(=O)N2CCN(c3ccccc3OC)CC2)cc1	u	u	-1%	-1%	3
CCN(CC)C(=O)c1ccccc1NC(=O)CN1C(=O)c2ccccc2C1=O	13%	8%	7%	18%	22
CCOC(=O)c1cc(-c2ccccc2)n(CCC(=O)NCCc2ccc(OC)c(OC)c2)c1C	21µM*	23µM*	x	x	x
CCCCn1c(N)c(N(CCC(C)C)C(=O)CSc2nncn2-c2ccccc2)c(=O)[nH]c1=O	1%	16%	1%	2%	-11
O=C(CN1C(=O)NC2(CCCC2)C1=O)OCCOc1ccc(Cl)cc1	u	u	11%	12%	-11
Nc1ncc(-c2nnnn2-c2ccc(Cl)cc2)c(-c2ccc(Cl)cc2)n1	4.6µM*	5.8µM*	6.5µM*	7.3µM*	40
Cc1ccc(-c2noc(-c3ccccc3NC(=O)C3CC(=O)N(c4ccccc4C)C3)n2)cc1 (configuration not stated)	18µM*	23µM*	x	x	x
COc1ccccc1N1C(=O)c2cccnc2C1=O	-2%	-12%	9%	12%	-2
Cc1cccc(CSc2nc3c(sc4ccccc43)c(=O)n2CCC(=O)NC(C)C)c1	4.6µM*	12µM*	x	x	x
SMILES	DT40 TDP1 CPT	DT40 TDP1 no CPT	HT1080NT lethal	HT1080 IDH1KD tx	IL1B secr inh
COc1ccc(OC)c(NC(=O)Nc2c(C)n(C)n(-c3ccccc3)c2=O)c1	-11%	-10%	x	x	x
O=C(CCS(=O)(=O)c1ccc(Cl)cc1)N1CCN(c2ccc(F)cc2)CC1	15µM*	18µM*	-3%	-2%	-21
O=C(NCC1Cc2cccc(-c3ccccn3)c2O1)c1cnn2cccnc12 (configuration not stated)	-5%	2%	x	x	x
CN(C)Cc1ccccc1-c1nc(NCc2cccs2)c2ccccc2n1	21µM*	21µM*	x	x	x
CCCCn1c(N)c(N(CCC(C)C)C(=O)C2=NN(c3cc(C)ccc3C)C(=O)CC2)c(=O)[nH]c1=O	2%	-2%	11%	14%	-4
CCn1cc(S(=O)(=O)CC(=O)Nc2ccc(C)cc2)c2ccccc21	-12%	-18%	5%	10%	-15
O=C(Nc1ccccc1)C1=C[C@H](c2csc3ccccc23)C[C@H](OCc2ccc(CO)cc2)O1	16µM*	16µM*	-3%	-18%	u
CN(C)CCCCOc1ccc(F)cc1	1%	u	14%	11%	-5
COc1ccc(-c2csc(C(O)(c3ccccc3)C(F)(F)F)n2)cc1 (configuration not stated)	u	u	u	u	28
O=C(NNC(=O)c1cccc2ccccc12)c1ccccc1O	15µM*	u	-11%	u	83
Cc1cccc(C)c1NC(=O)CN(C)C(=O)CC1OC(=O)c2ccccc21 (configuration not stated)	6%	-10%	-2%	14%	3
Cc1cccc2sc(=S)[nH]c12	u	u	-15%	-18%	22
COC(=O)[C@]12CCCCC=C1N(Cc1ccco1)C(=O)[C@H](CC(=O)N1CCN(C(=O)C3CC3)CC1)C2	-2%	-8%	15%	7%	14
CNC(=O)c1ccsc1NC(=O)c1sc2ccccc2c1Cl	13µM*	u	u	-16%	-1
c1ccc2[nH]c(CSc3ncnc4c3oc3ccccc34)nc2c1	u	u	-10%	-4%	-13
O=C(CSc1nnc(-c2ccc(C(F)(F)F)cn2)o1)Nc1cccc(Cl)c1	17%	-11%	u	0%	1
Cc1ccc(C(C)C)c(OCCCn2ccnc2C)c1	16µM*	29µM*	-11%	-1%	-16
Cc1ccccc1CSc1cn(CC(=O)N2CCCCC2)c2ccccc12	13µM*	16µM*	x	x	x
CCc1nc(N2CCCCC2)c2oc3ccccc3c2n1	u	u	u	u	-8
O=C(Nc1cccnc1)c1ccc(COc2ccccc2Br)o1	u	u	4.5µM*	10µM*	-12
CCOc1ccc(/C=C2/SC(=S)N(n3c(C)ccc3C)C2=O)cc1	-26%	u	-17%	-18%	17
